In PMC4336329 (PLoS ONE, 2015):
Out of some 310,000 compounds screened, about 14,000 (4.5%) showed an effect of 50% or more. The effect is printed as a negative number. For the sample, strong results were picked, then their nearest neighbours and some compounds at random.

biological target: human ether-à-go-go-related gene (hERG) potassium channel (human, UniProt Q12809); assay: primary screen, population patch clamp on CHO cells stably expressing hERG; higher = less effect of the substance
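Further: peak tail current of the secondary pulse compared with the same well before compound.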

Chain of human ether-à-go-go-related gene (hERG) potassium channel (Q12809 whole entry, looked up): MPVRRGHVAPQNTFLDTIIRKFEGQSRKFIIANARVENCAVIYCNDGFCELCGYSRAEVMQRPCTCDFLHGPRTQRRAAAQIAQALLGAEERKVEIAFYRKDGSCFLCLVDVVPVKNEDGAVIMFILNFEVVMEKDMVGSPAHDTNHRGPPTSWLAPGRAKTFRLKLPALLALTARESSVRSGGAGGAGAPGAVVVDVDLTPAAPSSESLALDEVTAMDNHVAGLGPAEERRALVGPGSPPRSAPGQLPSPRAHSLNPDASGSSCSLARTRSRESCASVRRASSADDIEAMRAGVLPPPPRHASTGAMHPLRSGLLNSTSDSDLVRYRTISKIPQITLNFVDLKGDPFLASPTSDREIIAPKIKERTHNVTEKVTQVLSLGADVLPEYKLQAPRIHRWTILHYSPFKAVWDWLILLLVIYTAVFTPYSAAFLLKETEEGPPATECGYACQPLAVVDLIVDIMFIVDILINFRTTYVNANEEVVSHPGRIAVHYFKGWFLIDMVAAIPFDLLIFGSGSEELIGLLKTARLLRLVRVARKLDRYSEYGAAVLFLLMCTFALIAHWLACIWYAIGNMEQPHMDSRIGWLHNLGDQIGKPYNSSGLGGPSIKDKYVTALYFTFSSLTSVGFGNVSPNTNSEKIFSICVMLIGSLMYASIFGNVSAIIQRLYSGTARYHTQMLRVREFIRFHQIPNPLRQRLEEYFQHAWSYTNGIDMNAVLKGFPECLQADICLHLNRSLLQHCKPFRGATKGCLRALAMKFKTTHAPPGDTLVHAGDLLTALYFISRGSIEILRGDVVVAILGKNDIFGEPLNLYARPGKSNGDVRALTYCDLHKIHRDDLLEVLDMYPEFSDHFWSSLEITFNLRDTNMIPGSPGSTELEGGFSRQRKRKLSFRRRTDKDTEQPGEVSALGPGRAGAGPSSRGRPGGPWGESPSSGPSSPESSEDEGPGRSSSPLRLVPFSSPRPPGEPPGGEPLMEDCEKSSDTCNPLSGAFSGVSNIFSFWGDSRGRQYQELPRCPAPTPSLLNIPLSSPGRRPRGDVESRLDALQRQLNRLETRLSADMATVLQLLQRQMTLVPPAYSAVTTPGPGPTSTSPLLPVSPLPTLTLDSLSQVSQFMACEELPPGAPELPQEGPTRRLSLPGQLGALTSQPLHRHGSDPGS

Point of comparison: COC(=O)c1ccc(OCC(O)CN(CC(C)C)CC(C)C)cc1 (centres unmarked), “hERG current change (%, negative = inhibition) at 10uM” value -4.37%. Against it:
- COc1ccc(/C(O)=C/C(=O)C(=O)Nc2c(C)n(C)n(-c3ccccc3)c2=O)cc1 — higher, 8.01%
- CCc1c(C)sc2nc3c(C(=O)N4CCOCC4)cc(C(=O)c4ccccc4O)cn3c(=O)c12 — lower, -10.7%
- Cc1cc(C)nc(OC(C(=O)O)C(OCCc2ccccc2)(c2ccccc2)c2ccccc2)n1 (centres unmarked) — higher, 16.3%
- CCOC(=O)C1=C(CC)Nc2ccccc2N=C1NC(=O)c1oc2ccccc2c1C — higher, 12.6%
- CC(C)(CNC(=O)c1ccc(-c2ccccc2Cl)o1)N1CCOCC1 — lower, -39.9%
- O=C(COC(=O)c1cc(=O)c2ccccc2o1)NCC1CCCCC1 — higher, 6.26%
- CC(C)CN(CC(C)C)CC(O)COc1ccc([N+](=O)[O-])cc1.Cl (centres unmarked) — lower, -66.8%
- O=[N+]([O-])c1ccc(OCC(O)CN(CCO)CCO)cc1 (centres unmarked) — lower, -54.8%
- Cl.OCCN(CCO)CC(O)COc1ccc2c(c1)OCO2 (centres unmarked) — higher, 2.18%
- O=C(NCC(O)COc1ccc([N+](=O)[O-])cc1)Nc1ccccc1 (centres unmarked) — lower, -49.4%
- Cc1cc(C)cc(NC(=O)NCC(O)COc2ccc([N+](=O)[O-])cc2)c1 (centres unmarked) — lower, -42.3%
- CCCN(CCC)CC(O)COc1ccc2c(c1)OCO2.Cl (centres unmarked) — lower, -28.8%
- CCCN(CCC)CC(O)COc1ccc([N+](=O)[O-])cc1 (centres unmarked) — lower, -77.1%
- COC(=O)c1ccc(OCC(O)CN(CCO)CCO)cc1 (centres unmarked) — higher, -3.29%
- C/C(=N\NC(=O)CC(C)C)c1ccc(Cl)c(Cl)c1 — higher, 30.7%
- O=c1nc2n(c3c4c(sc13)CCC4)CCC2 — higher, 5.51%
- CC(=O)Nc1ccc(C(=O)NCCN2CCOCC2)cc1 — higher, 15.8%
- CCOc1ccccc1/C=N/Nc1nc2c(N)ncnc2n1[C@H]1O[C@@H](CO)[C@H](O)[C@@H]1O — lower, -9.61%
- Cc1ccccc1C1c2[nH]c3ccccc3c2C[C@H]2C(=O)N(c3ccccc3C(=O)NCCCN3CCOCC3)C(=O)N12 (some centres unmarked) — lower, -21.3%
- O=C(CCN1CCOCC1)N1CCc2c([nH]c3ccccc23)C1c1cccc(Cl)c1 (centres unmarked) — lower, -70.5%
- O=C(NCCN1CCOCC1)c1ccccc1N1C(=O)[C@@H]2Cc3c([nH]c4ccccc34)C(c3ccc(F)cc3)N2C1=O (some centres unmarked) — lower, -47.2%
- COc1cccc(C2c3[nH]c4ccccc4c3C[C@H]3C(=O)N(c4ccccc4C(=O)NCCCN4CCOCC4)C(=O)N23)c1 (some centres unmarked) — lower, -19.9%
- O=C(NCCN1CCOCC1)c1ccccc1N1C(=O)[C@@H]2Cc3c([nH]c4ccccc34)C(c3ccccc3)N2C1=O (some centres unmarked) — lower, -20.4%
- COc1ccc(C2c3[nH]c4ccccc4c3C[C@H]3C(=O)N(c4ccccc4C(=O)NCCN4CCOCC4)C(=O)N23)cc1 (some centres unmarked) — lower, -23.7%
- O=C(NCCCN1CCOCC1)c1ccccc1N1C(=O)[C@@H]2Cc3c([nH]c4ccccc34)C(c3cccc(Cl)c3)N2C1=O (some centres unmarked) — lower, -72.3%
- Cc1ccc(C2c3[nH]c4ccccc4c3C[C@H]3C(=O)N(c4ccccc4C(=O)NCCN4CCOCC4)C(=O)N23)cc1 (some centres unmarked) — lower, -24.9%
- Cc1ccc(C2c3[nH]c4ccccc4c3C[C@H]3C(=O)N(c4ccccc4C(=O)NCCCN4CCOCC4)C(=O)N23)cc1 (some centres unmarked) — lower, -54.6%
- O=C(c1cnccn1)N1CCc2c([nH]c3ccccc23)C1c1cccc(Cl)c1 (centres unmarked) — lower, -33.6%
- CC(=O)NCCC(=O)N1CCc2c([nH]c3ccccc23)C1c1cccc(Cl)c1 (centres unmarked) — lower, -24.2%
- O=C(NCCCN1CCOCC1)c1ccccc1N1C(=O)[C@@H]2Cc3c([nH]c4ccccc34)C(c3ccc(F)cc3)N2C1=O (some centres unmarked) — lower, -68%
- O=C(O)c1ccc(/C=C2\SC(=S)N(NC(=O)c3ccccc3[N+](=O)[O-])C2=O)cc1 — higher, 12.4%
- [2H]C([2H])(CCOS(N)(=O)=O)c1ccccc1 — higher, 11.1%
- CC(=O)N1CCc2c(sc(NC(=O)C3COc4ccccc4O3)c2C(N)=O)C1 (centres unmarked) — lower, -20%
- CCOc1ccc(CN2CCSCC2)cc1 — higher, 2.36%
- O=C(NCCNS(=O)(=O)c1ccccc1)c1ccc([N+](=O)[O-])cc1 — lower, -12%
- COc1ccccc1Nc1nc(N)nc(CN2CCOCC2)n1 — higher, 10.1%
- COc1ccccc1Nc1nc(N)nc(CN2CCCCC2)n1 — lower, -54.9%
- Cc1cccc(Nc2nc(N)nc(CN3CCC(C(N)=O)CC3)n2)c1C — higher, 17.5%
- Cc1c(Cl)cccc1Nc1nc(N)nc(CN2CCCCCC2)n1 — lower, -74.6%
- Cc1c(Cl)cccc1Nc1nc(N)nc(CN2CCc3ccccc3C2)n1 — lower, -33%
- COc1ccccc1Nc1nc(N)nc(CSCCO)n1 — higher, 15%
- COc1ccccc1Nc1nc(N)nc(CSC(=S)N2CC(C)CC(C)C2)n1 (centres unmarked) — lower, -9.46%
- COc1ccccc1Nc1nc(N)nc(CN2CC(C)CC(C)C2)n1 (centres unmarked) — lower, -73.8%
- COc1ccccc1Nc1nc(N)nc(CN2CCCCCC2)n1 — lower, -57.7%
- COc1ccccc1Nc1nc(N)nc(CSC(=S)N2CCCCC2)n1 — higher, 0.598%
- COc1ccccc1Nc1nc(N)nc(CSc2ncccn2)n1 — lower, -24.2%
- O=C(Nc1ccc2c(c1)OCO2)c1cccc(S(=O)(=O)N2CCCC2)c1 — lower, -15.9%
- CN(Cc1ccccc1)C(=O)CN1C(=O)NC(C)(c2ccc(C(C)(C)C)cc2)C1=O (centres unmarked) — lower, -16.8%
- COc1cccc(/C=N/NC(=O)c2nc(-c3ccccc3)cc(-c3ccccc3)n2)c1O — lower, -9.46%
- Cc1cc(=O)oc2cc(OCC(=O)N/N=C/c3ccccc3O)ccc12 — higher, 23.9%
- O.O=C(NCc1nc2ccccc2[nH]1)c1ccc(Cl)c(S(=O)(=O)N2CCCC2)c1 — lower, -14.3%
- CCOC(=O)c1oc2ccc(CNC(C)(C)C)c(Cl)c2c1C.O=C(O)C(=O)O — lower, -5.61%
- O=C(CC(C(=O)O)P(=O)(c1ccccc1)c1ccccc1)c1ccccc1 (centres unmarked) — higher, 24.3%
- Nc1ccc(-c2cc(N)n(-c3ccccc3)n2)cc1 — higher, 0.669%
- Cn1c2ccccc2c2cc(C(=O)NNS(=O)(=O)c3ccc(F)cc3)sc21 — lower, -5.97%
- COc1ccccc1Nc1nc(N)nc(CSC(=S)N2CCC(C)CC2)n1 — lower, -13.7%
- COc1ccccc1Nc1nc(N)nc(CN2CCC(C)CC2)n1 — lower, -67.5%
- Cc1cc(C(F)(F)F)nn1C(=O)c1cccnc1Cl — lower, -5.15%
- O=C(C1=C[C@H](C2CC2)C[C@H](OCCCCO)O1)N1CCN(Cc2ccccc2)CC1 — lower, -12.5%
- CN1CCN(C(=O)C2=C[C@H](C3CCCCC3)C[C@H](OCc3ccc(CO)cc3)O2)CC1 — lower, -61.7%
- O=C(C1=C[C@H](C2CC2)C[C@H](OCc2ccc(CO)cc2)O1)N1CCN(Cc2ccccc2)CC1 — lower, -62.7%
- CC(C)(C)[C@H]1C=C(C(=O)N2CCN(Cc3ccccc3)CC2)O[C@@H](OCc2ccc(CO)cc2)C1 — lower, -38.9%
- CN1CCN(C(=O)C2=C[C@@H](C3CC3)C[C@@H](OCc3ccc(CO)cc3)O2)CC1 — higher, 16.5%
- CCO[C@@H]1OC(C(=O)N2CCN(Cc3ccc4c(c3)OCO4)CC2)=C[C@H](C2CC2)[C@H]1CCCO — lower, -18.7%
- CCO[C@@H]1OC(C(=O)N2CCN(Cc3ccc4c(c3)OCO4)CC2)=C[C@H](C2CCCCC2)[C@H]1CCCO — lower, -17.8%
- CN1CCN(C(=O)C2=C[C@@H](C3CCCCC3)C[C@@H](OCc3ccc(CO)cc3)O2)CC1 — lower, -13.6%
- O=C(C1=C[C@@H](C2CC2)C[C@@H](OCc2ccc(CO)cc2)O1)N1CCN(Cc2ccccc2)CC1 — lower, -58.7%
- CN1CCN(C(=O)C2=C[C@H](C3CC3)C[C@H](OCc3ccc(CO)cc3)O2)CC1 — higher, -1.42%
- CCO[C@H]1OC(C(=O)N2CCN(Cc3ccc4c(c3)OCO4)CC2)=C[C@@H](C2CCCCC2)[C@@H]1CCCO — lower, -55.5%
- O=C(C1=C[C@H](c2ccccc2)C[C@H](OCc2ccc(CO)cc2)O1)N1CCN(Cc2ccccc2)CC1 — lower, -41.2%
- Cc1ccc(CNC(=O)C2CCN(c3nnc(N4CCCC4=O)s3)CC2)cc1 — higher, 14.4%
- CCOc1ccc(-c2nc(C#N)c(NCC(C)C)o2)cc1 — higher, 7.61%
- Cc1cccc(OCCCC(=O)NCc2ccco2)c1 — higher, 2.27%
- CCc1cccc(NC(=O)CCSCCC(=O)Nc2cccc(CC)c2)c1 — lower, -9.75%
- CSc1n[nH]c2nc3c(c(=O)n12)C1(CCCCC1)Cc1ccccc1-3 — lower, -13%
- CCn1nnc(-c2ccccc2NC(=O)c2ccc(-n3cnnn3)cc2)n1 — lower, -21.9%
- O=C(C1=C[C@H](C2CC2)C[C@H](OCCCCO)O1)N1CCN(Cc2ccc3c(c2)OCO3)CC1 — lower, -26.3%
- O=C(C1=C[C@H](C2CCCCC2)C[C@H](OCc2ccc(CO)cc2)O1)N1CCN(Cc2ccccc2)CC1 — lower, -67.6%
- O=C(C1=C[C@@H](C2CCCCC2)C[C@@H](OCc2ccc(CO)cc2)O1)N1CCOCC1 — lower, -23.9%
- O=C(C1=C[C@@H](C2CCCCC2)C[C@@H](OCc2ccc(CO)cc2)O1)N1CCN(Cc2ccccc2)CC1 — lower, -25.4%
- O=C(C1=C[C@H](C2CCCCC2)C[C@H](OCCCCO)O1)N1CCN(Cc2ccc3c(c2)OCO3)CC1 — lower, -56.5%
- O=C(C1=C[C@H](C2CCCCC2)C[C@H](OCCCCO)O1)N1CCN(Cc2ccccc2)CC1 — lower, -46.4%
- O=C(C1=C[C@@H](C2CC2)C[C@@H](OCCCCO)O1)N1CCN(Cc2ccccc2)CC1 — higher, 0.7%
- O=C(C1=C[C@@H](C2CCCCC2)C[C@@H](OCCCCO)O1)N1CCN(Cc2ccccc2)CC1 — lower, -50.1%
- O=C(C1=C[C@@H](C2CCCCC2)C[C@@H](OCCCCO)O1)N1CCN(Cc2ccc3c(c2)OCO3)CC1 — lower, -45.1%
